The target of assay [1] is Rap guanine nucleotide exchange factor 3 (Homo sapiens) (UniProt O95398). Put plainly: Confirmatory qHTS for agonist of cAMP-regulated guanine nucleotide exchange factor 3 (EPAC1) (AID 1645881;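 note: EPAC1 catalysed release of BODIPY-GDP from Rap1B seen as fluorescence loss; 100% = effect of cAMP agonist control; nearly all actives have a fitted effect of over 75% in size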). (In general: Quantitative high-throughput screening tests each substance at several concentrations.)
Assay [2] concerns the target Rap guanine nucleotide exchange factor 4 (Homo sapiens) (UniProt Q8WZA2). Kind of assay: Confirmatory qHTS for agonist of cAMP-regulated guanine nucleotide exchange factor 4 (EPAC2) (AID 1645884).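 Note: nucleotide exchange releases bodipy-GDP from Rap1 and this lowers its fluorescence; % is set by controls: 0 for no effect and ±100 for the full control effect; nearly all actives have a fitted effect of over 65% in size.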
Assay [3] addresses Metallo-beta-lactamase type 2 (Klebsiella pneumoniae) (UniProt C7C422). Kind of assay: qHTS to identify inhibitors of the New Delhi Metallo-beta-lactamase (NDM): assay validation screen against the NCATS LOPAC Collection (AID 1794843). For activity change, negative = inhibition: % is set by controls: 0 for no effect and ±100 for the full control effect. Note: potency is the fitted concentration of half-maximal effect. The method in brief: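 Absorbance at 485 nm from nitrocefin turnover (50 uM solution added), read at plateau, gives the read-out. Compounds in DMSO were incubated first with 2 nM final NDM-1 in pH 7.0 HEPES buffer containing 1 uM ZnSO4 and 0.01% Tween20.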

In assay [4] the target is Glutathione peroxidase 1 (Homo sapiens) (UniProt P07203). Put plainly: Primary qHTS Assay for Inhibitors of Recombinant Selenoprotein Glutathione Peroxidase 1 (GPX1) (AID 1845191). Note: nearly all actives have a fitted effect of over 65% in size. The method in brief:
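GPX1 10 nM, GR 100 nM, GSH 1 mM, NADPH 0.5 mM, CHP 0.5 mM (final). 30-min cpd preincubation, RT. Ex340/Em450 read t=0, t=15 min.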

Assay [5] addresses Phospholipid hydroperoxide glutathione peroxidase GPX4 (Homo sapiens) (UniProt P36969). Kind of assay: Primary qHTS Assay for Inhibitors of Recombinant Selenoprotein Glutathione Peroxidase 4 (GPX4) (AID 1845192). For activity change, negative = inhibition: % is set by controls: 0 for no effect and ±100 for the full control effect. Note: nearly all actives have a fitted effect of over 65% in size. The method in brief:
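qHTS, GR-coupled: GPX4 200 nM + cpd 30 min RT → GSH 1 mM, NADPH 0.5 mM, GR 100 nM → CHP 0.5 mM start; fluor 340/450 at t0 and t15 min; no-enzyme wells as control.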

Assay [6] concerns the target Catechol O-methyltransferase (Homo sapiens) (UniProt P21964). Put plainly: Confirmatory Screen for Target Class Profiling of Small Molecule Inhibitors of Methyltransferases (AID 1745852; calls by dose curve; note: potency is the fitted concentration of half-maximal effect; for activity change, negative = inhibition: % is set by controls: 0 for no effect and ±100 for the full control effect). The following applies: MTase-Glo luminescence, SAH detection, recombinant enzyme; measured here: COMT max response; stronger effect = lower value.
For assay [7], the target named is Guanidinoacetate N-methyltransferase (Homo sapiens) (UniProt Q14353). The description is as above. The conditions noted are these: MTase-Glo luminescence, SAH detection, recombinant enzyme; activity change, negative = inhibition: at 57.3 µM (top of the series) unless noted.
Assay [8] addresses Nicotinamide N-methyltransferase (Homo sapiens) (UniProt P40261). The description is as above. The conditions noted are these: MTase-Glo luminescence, SAH detection, recombinant enzyme; measured here: NNMT max response; stronger effect = lower value.
Assay [9] concerns the target Phenylethanolamine N-methyltransferase (Homo sapiens) (UniProt P11086). Described as above. The conditions noted are these: MTase-Glo luminescence, SAH detection, recombinant enzyme; measured here: PNMT max response; stronger effect = lower value.
The nature of assay [10]: Primary qHTS for inhibitors of nuclear receptor binding SET domain protein 2 (NSD2) in an RCH-ACV wild type WT cells (2C) (AID 1645877). Note: nearly all actives have a fitted effect of over 70% in size. Note: potency is the fitted concentration of half-maximal effect.
The target of assay [11] is Rap guanine nucleotide exchange factor 3 (Homo sapiens) (UniProt O95398). Kind of assay: Confirmatory qHTS for antagonist of cAMP-regulated guanine nucleotide exchange factor 3 (EPAC1) (AID 1645880).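 Note: plate controls were DMSO only for no effect and full effect of the ATA control for full effect; nearly all actives have a fitted effect of over 55% in size.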 The method in brief:
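Released BODIPY-GDP fluoresces less than Rap1-bound BODIPY-GDP; the signal is followed at 480/540 nm at 5-min intervals over 30 min, after 5 min at room temperature. Reactions contain 100 nM EPAC1, 250 nM RAP1B-BODIPY-GDP and 50 uM GDP; results are normalized to ATA and DMSO.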

Assay [12] has as its target Rap guanine nucleotide exchange factor 4 (Homo sapiens) (UniProt Q8WZA2). Kind of assay: Confirmatory qHTS for antagonist of cAMP-regulated guanine nucleotide exchange factor 4 (EPAC2) (AID 1645885). Note: nearly all actives have a fitted effect of over 25% in size. Note: potency is the fitted concentration of half-maximal effect.
The nature of assay [13]: NCATS anti-infectives library activity on the primary C. elegans qHTS viability assay (AID 1745855; calls by dose curve; note: potency is the fitted concentration of half-maximal effect). The method in brief:
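GFP read-out by 488 nm laser cytometry at day 0, 3 and 7, gated on object perimeter, area and peak intensity, scored viability of PE254-GFP-FLuc worms exposed to compound in S medium with bacterial capsules at 21 °C.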

The nature of assay [14]: NCATS anti-infectives library activity on HEK293 viability as a counter-qHTS vs the C. elegans viability qHTS (AID 1745854). Note: % is set by controls: 0 for no effect and ±100 for the full control effect. The method in brief:
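Cytotoxicity counter-screen to a worm viability qHTS: CellTiter-Glo luminescence read 10 min after reagent addition. Compounds (final up to 41.7 uM, a 1:5 dilution series) incubated 24 hr at 37C with 1,500 HEK293 cells per well; digitonin control.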

Assay [15] concerns the target Nuclear receptor subfamily 1 group I member 3 (Homo sapiens) (UniProt Q14994). Put plainly: Primary qHTS for antagonist of constitutive androstane receptor (CAR) against the NCATS DSHEA and TCM libraries (AID 1794836). The method in brief: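 HepG2 cells stably carrying hCAR and a CYP2B6 luciferase reporter (2,500 cells/well) attached for 5 h, then received compounds with 48 uM CITCO for 24 h at 37C. ONE-Glo luminescence read antagonism; CellTiter-Fluor (405/540 nm) gave viability.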

A short description of assay [16]: Viability counterscreen for antagonist of constitutive androstane receptor (CAR) against the NCATS DSHEA and TCM libraries (AID 1794837).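 Note: compound exposure lasted 24 h before viability reading; 0% is about no effect.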 The method in brief: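 HepG2-CYP2B6-hCAR cells (2,500/well) were allowed to attach for 5 h, then exposed to compounds with 48 uM CITCO for 24 h at 37C. Viability was read by CellTiter-Fluor fluorescence after 1 h.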
In general terms: A counterscreen serves to expose hits that act by an unwanted route or on another target.

Assay [17] can be described thus: Viability counterscreen for agonist of constitutive androstane receptor (CAR) against the NCATS DSHEA and TCM libraries (AID 1794838). Note: 0% is about no effect. The method in brief:
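HepG2-CYP2B6-hCAR cells (2,500/well) attached 5 h, then got compounds plus 0.75 uM PK11195 final. After 24 h at 37C, viability read by CellTiter-Fluor fluorescence (Ex/Em 405/540 nm).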

Assay [18] concerns the target Nuclear receptor subfamily 1 group I member 3 (Homo sapiens) (UniProt Q14994). Kind of assay: Primary qHTS for agonist of constitutive androstane receptor (CAR) against the NCATS DSHEA and TCM libraries (AID 1794839).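 Note: HepG2 cells expressing human CAR with a CYP2B6 reporter plus PK11195 antagonist; 0% is about no effect.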 The method in brief: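 HepG2-CYP2B6-hCAR cells (2,500/well) were attached for 5 h, then treated for 24 h at 37 °C with compounds plus 0.75 µM PK11195. Luciferase luminescence (ONE-Glo) was read, with CellTiter-Fluor viability (Ex/Em 405/540 nm).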

The results in this text go back to PubChem BioAssay (NCATS).

The structures appear in SMILES notation. Results filed as inconclusive are left out. Activity calls are given as the source filed them. Unless noted, calls come from the whole dose curve; as a rule, active = well fitted curve in the direction sought with a large enough effect; inconclusive = small, poorly fitted or top-dose-only effect, or another doubt; inactive = no such curve, though single readings can be large; an effect the other way counts as inactive or inconclusive.

Sequence of Phospholipid hydroperoxide glutathione peroxidase GPX4 (Homo sapiens) (P36969 whole entry, looked up): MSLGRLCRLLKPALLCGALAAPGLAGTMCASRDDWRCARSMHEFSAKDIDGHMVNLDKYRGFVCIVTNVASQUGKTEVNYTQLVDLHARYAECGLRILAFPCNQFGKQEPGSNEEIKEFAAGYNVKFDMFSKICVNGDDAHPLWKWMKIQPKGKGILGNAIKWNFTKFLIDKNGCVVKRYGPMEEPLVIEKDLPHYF
Sequence of Phenylethanolamine N-methyltransferase (Homo sapiens) (P11086 whole entry, looked up, the tested form may be a part): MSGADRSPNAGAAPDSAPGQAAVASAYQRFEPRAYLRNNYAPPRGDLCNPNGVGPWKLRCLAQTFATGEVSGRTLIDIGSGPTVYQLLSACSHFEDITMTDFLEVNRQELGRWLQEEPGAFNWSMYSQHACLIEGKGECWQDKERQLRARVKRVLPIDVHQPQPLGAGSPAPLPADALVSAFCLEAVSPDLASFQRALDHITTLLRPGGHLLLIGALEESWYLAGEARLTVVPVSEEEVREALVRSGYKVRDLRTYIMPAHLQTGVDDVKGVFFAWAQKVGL
Sequence of Nicotinamide N-methyltransferase (Homo sapiens) (P40261 whole entry, looked up): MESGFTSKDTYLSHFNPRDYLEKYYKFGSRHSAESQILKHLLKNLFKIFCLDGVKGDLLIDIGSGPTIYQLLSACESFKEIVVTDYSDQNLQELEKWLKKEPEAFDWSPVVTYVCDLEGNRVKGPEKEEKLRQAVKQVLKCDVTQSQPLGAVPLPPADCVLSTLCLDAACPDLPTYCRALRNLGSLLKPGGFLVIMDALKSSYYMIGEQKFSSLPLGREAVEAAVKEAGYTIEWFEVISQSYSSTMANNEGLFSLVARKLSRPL
Sequence of Catechol O-methyltransferase (Homo sapiens) (P21964 whole entry, looked up): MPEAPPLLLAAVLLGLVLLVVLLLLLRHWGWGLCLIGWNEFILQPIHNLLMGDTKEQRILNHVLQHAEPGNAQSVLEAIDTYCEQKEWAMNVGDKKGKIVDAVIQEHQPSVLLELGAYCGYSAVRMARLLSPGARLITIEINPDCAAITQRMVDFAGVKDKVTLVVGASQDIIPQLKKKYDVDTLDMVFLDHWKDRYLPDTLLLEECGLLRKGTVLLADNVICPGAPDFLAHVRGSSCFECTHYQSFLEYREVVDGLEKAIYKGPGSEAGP
Sequence of Nuclear receptor subfamily 1 group I member 3 (Homo sapiens) (Q14994 whole entry, looked up): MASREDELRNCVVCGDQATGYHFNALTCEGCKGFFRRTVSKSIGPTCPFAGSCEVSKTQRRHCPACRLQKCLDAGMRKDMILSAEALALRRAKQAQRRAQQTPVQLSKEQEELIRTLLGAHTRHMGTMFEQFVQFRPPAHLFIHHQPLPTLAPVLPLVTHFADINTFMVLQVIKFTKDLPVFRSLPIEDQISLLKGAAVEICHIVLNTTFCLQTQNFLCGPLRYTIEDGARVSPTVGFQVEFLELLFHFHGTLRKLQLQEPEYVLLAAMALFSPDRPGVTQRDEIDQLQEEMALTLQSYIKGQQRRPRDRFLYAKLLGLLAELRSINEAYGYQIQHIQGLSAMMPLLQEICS
Sequence of Rap guanine nucleotide exchange factor 3 (Homo sapiens) (O95398 whole entry, looked up): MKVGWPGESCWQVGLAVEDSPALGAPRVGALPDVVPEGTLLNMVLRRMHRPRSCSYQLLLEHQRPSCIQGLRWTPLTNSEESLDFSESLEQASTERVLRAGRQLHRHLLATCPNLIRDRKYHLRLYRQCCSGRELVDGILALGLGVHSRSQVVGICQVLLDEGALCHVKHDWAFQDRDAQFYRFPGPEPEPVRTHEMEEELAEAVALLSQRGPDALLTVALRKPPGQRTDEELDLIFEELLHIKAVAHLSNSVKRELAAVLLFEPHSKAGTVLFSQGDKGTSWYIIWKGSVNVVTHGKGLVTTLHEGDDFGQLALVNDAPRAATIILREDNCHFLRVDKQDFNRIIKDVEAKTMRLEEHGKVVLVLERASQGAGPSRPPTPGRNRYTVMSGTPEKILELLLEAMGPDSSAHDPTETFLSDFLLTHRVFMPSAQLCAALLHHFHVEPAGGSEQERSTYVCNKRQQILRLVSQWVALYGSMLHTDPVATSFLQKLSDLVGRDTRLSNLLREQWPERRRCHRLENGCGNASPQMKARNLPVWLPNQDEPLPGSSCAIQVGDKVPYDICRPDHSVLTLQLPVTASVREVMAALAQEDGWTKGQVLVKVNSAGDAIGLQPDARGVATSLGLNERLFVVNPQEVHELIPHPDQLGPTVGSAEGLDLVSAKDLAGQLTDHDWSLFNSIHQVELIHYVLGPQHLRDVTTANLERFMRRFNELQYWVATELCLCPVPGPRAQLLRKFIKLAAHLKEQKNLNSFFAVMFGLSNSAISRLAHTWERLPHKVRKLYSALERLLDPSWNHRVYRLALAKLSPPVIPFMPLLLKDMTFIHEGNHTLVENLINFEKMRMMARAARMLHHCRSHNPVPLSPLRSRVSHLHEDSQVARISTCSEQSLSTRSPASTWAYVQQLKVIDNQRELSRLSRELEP
Sequence of Rap guanine nucleotide exchange factor 4 (Homo sapiens) (Q8WZA2 whole entry, looked up): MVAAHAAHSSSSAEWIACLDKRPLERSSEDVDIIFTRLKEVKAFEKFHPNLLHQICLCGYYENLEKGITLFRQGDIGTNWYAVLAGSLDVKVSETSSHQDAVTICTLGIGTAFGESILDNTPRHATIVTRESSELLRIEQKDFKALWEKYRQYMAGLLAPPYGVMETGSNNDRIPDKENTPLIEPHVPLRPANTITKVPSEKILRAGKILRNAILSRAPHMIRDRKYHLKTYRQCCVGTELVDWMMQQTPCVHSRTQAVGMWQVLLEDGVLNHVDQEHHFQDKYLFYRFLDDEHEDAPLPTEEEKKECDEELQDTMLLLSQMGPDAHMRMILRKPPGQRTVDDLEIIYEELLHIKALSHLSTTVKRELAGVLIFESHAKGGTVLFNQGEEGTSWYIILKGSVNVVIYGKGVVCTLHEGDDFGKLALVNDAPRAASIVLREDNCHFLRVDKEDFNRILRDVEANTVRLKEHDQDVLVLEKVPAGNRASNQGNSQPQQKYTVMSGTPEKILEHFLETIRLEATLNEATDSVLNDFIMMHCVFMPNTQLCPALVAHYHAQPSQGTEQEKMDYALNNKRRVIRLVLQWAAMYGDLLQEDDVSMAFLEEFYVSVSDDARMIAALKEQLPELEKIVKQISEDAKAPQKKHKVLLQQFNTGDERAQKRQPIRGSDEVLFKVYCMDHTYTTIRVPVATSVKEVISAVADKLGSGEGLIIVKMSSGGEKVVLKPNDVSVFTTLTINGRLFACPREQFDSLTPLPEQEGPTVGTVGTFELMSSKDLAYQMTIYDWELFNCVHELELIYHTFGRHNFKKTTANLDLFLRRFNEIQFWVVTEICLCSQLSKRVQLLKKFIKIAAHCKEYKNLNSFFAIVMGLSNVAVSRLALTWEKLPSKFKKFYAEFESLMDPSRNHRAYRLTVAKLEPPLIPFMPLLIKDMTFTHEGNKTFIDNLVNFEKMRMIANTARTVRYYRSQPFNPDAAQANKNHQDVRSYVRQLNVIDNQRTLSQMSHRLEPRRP
Sequence of Glutathione peroxidase 1 (Homo sapiens) (P07203 whole entry, looked up): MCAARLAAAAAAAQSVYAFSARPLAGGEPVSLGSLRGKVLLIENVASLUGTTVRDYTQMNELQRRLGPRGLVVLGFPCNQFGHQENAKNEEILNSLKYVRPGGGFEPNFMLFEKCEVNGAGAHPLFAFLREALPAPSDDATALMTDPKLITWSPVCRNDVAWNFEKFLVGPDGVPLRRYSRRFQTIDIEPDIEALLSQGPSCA
Sequence of Metallo-beta-lactamase type 2 (Klebsiella pneumoniae) (C7C422 whole entry, looked up): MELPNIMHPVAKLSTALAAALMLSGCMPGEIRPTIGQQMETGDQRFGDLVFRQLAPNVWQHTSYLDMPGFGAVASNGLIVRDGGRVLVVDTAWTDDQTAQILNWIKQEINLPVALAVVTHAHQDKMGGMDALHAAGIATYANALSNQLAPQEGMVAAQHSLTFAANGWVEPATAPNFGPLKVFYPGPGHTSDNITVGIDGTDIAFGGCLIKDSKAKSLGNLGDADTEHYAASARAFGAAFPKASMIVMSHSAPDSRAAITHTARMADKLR

For the molecule `O=[N+]([O-])c1cc(O)c(O)c([N+](=O)[O-])c1`, the Potency result in assay [1], in [2], in assay [3], in assay [4] and in assay [5] was “inactive” in each case.
Consider `CN(N=O)c1cc(O)ccc1O`, for which the activity in [6] was -96.7%; in [8], -67.2%; in assay [9], -42.7%. In addition, the Potency in [7] is 24.3 µM (active). The Potency entry in assay [3], in [4] and in [5] was “inactive” each time.
With `CN1CCc2cc(O)cc3c2[C@H]1Cc1ccc(O)c(O)c1-3`, the activity in assay [6] was -101%; in assay [8], -4.5%; in [9], -1.47%. Also, the activity change, negative = inhibition in assay [7] was -1.59%. Moreover, the Potency result in [3], in assay [4] and in assay [5] was “inactive” each time.
With `Cc1cn(C[C@H](N)C(=O)O)c(=O)n(Cc2cc(-c3ccccc3)sc2C(=O)O)c1=O`, the Potency result in assay [10] and in assay [5] was “inactive” each time.
On to `NC(=O)CI`, for which the activity in [6] was -3.06%; in [8], -21.3%; in [9] it was -8.06%. Further, the activity change, negative = inhibition in assay [7] came out at 0.112%. Moreover, the Potency result in assay [3], in assay [4] and in [5] was “inactive” in each case.
Turning to `CCCN(CCC)CCc1ccc(O)c(O)c1`, the activity in [6] was 153%; in [8], -2.74%; in assay [9], -0.0665%. The activity change, negative = inhibition in assay [7] stood at 6.88%. Moreover, the Potency entry in assay [3], in [4] and in assay [5] was “inactive” each time.
With `C/C(O)=C(\C#N)C(=O)Nc1cc(Br)ccc1Br`, the Potency result in assay [10], in assay [4] and in assay [5] was “inactive” in each case.
Take `CCCn1c(C)c(C(=O)c2ccc3ccccc3c2)c2ccccc21`: the outcome in assay [11] is “inactive”. Also, the Potency entry in assay [1] and in assay [2] was “inactive” throughout.
Regarding `CC(CCc1ccc(O)cc1)O[C@@H]1O[C@H](CO[C@H]2OC[C@](O)(CO)[C@H]2O)[C@@H](O)[C@H](O)[C@H]1O` (stereo partly specified), the Potency result in assay [10], in assay [4] and in assay [5] was “inactive” in each case.
With `O=c1[nH]cc(N(CCCl)CCCl)c(=O)[nH]1`, the outcome in assay [11] was “inactive”. In addition, the Potency entry in assay [1], in [2], in assay [12], in [4] and in assay [5] was “inactive” throughout.
`COC1CC(OC2CCC3(C=O)C(CCC4C3CCC3(C)C(C5=CC(=O)OC5)CCC43O)C2)OC(C)C1OC1OC(CO)C(O)C(O)C1O` (stereo unspecified): the Potency in assay [10] is 0.153 µM (active). The Potency result in assay [4] and in assay [5] was “inactive” in each case.
For `CCCCCc1cc(O)c2c(c1)OC(C)(C)[C@@H]1CCC(C)=C[C@@H]21`, the Potency entry in [1] and in assay [2] was “inactive” in each case.
For `CN(N=O)c1ccc(O)c(O)c1`, the activity in assay [6] was -69.3%; in assay [8], -14.9%; in [9], -27.8%. Further, the Potency in assay [7] was 27.3 µM (active); in [3], 12.6 µM (active). The Potency entry in assay [4] and in assay [5] was “inactive” in each case.
Take `CCCN1CCc2cc(O)cc3c2[C@H]1Cc1ccc(O)c(O)c1-3`: the activity in assay [6] is 2.74%; in [8], -21.6%; in assay [9] it was 0.0057%. In addition, in [7], the activity change, negative = inhibition is -2.35%. The Potency entry in assay [3], in [4] and in assay [5] was “inactive” throughout.
For `CC(C)(C)c1cc(C=C(C#N)C#N)cc(C(C)(C)C)c1O`, the results for the activity in assay [6], in assay [8] and in assay [9] were -14.8%, -20.4% and -25.9%, respectively. The activity change, negative = inhibition in assay [7] was -1.85%. Further, the Potency in assay [13] is 0.29 µM (active). Moreover, the Potency entry in [3], in [4] and in assay [5] was “inactive” each time.
For `O=C1CN=C(c2ccccc2)c2cc(Cl)ccc2N1CC1CC1`, in assay [11], the outcome is “inactive”. The Potency entry in assay [1] was “inactive”. The Potency in assay [12] was 55.5 µM (active).
For the molecule `N#CC(OC1OC(COC2OC(CO)C(O)C(O)C2O)C(O)C(O)C1O)c1ccccc1` (stereo unspecified), the Potency entry in assay [10] and in assay [5] was “inactive” each time.
With `CCCN1CCc2cccc3c2[C@H]1Cc1ccc(O)c(O)c1-3`, the activity in assay [6] was 4.79%; in assay [8], -3.62%; in assay [9], 6.46%. In assay [7], the activity change, negative = inhibition worked out at 5.72%. Also, the Potency entry in [3] and in assay [4] was “inactive” in each case.
On to `NCCc1ccc(S(=O)(=O)F)cc1`, for which the outcome in [14] is “inactive”.
For the molecule `O=c1c2ccccc2[se]n1-c1ccccc1`, the Potency in assay [13] was 18.3 µM (active).
With `O=C/C=C/c1ccccc1`, the outcome in [15], in assay [16], in assay [17] and in [18] was “inactive” each time.
In the case of `CNC(C)C(O)c1ccc(O)cc1` (stereo unspecified), the outcome in assay [15], in [16], in assay [17] and in [18] was “inactive” in each case.
In the case of `COc1ccc(OC)c(C(O)C(C)N)c1` (stereo unspecified), the Potency result in assay [3], in assay [4] and in assay [5] was “inactive” throughout.
